Screening results deposited in PubChem BioAssay by National Center for Advancing Translational Sciences (NCATS).
Sampled rows, rich in hits. Any-hit rate of the full collection: about 4.7%.
TRHR PAM = qHTS for Small Molecule Agonists and Allosteric Enhancers of Human TRH Receptor: Primary Screen for Enhancers; Thyrotropin-releasing hormone receptor (Homo sapiens), P34981; AID 493056, 2011; 360,000 tested, 0.66% active; enhancement, % at 2 µM; TRHR cells, fluo-8 calcium fluorescence, EC20 TRH enhancement; in the data active = enhancement above about 30%; also: 0% is about no effect
Target sequence (P34981 whole entry, looked up): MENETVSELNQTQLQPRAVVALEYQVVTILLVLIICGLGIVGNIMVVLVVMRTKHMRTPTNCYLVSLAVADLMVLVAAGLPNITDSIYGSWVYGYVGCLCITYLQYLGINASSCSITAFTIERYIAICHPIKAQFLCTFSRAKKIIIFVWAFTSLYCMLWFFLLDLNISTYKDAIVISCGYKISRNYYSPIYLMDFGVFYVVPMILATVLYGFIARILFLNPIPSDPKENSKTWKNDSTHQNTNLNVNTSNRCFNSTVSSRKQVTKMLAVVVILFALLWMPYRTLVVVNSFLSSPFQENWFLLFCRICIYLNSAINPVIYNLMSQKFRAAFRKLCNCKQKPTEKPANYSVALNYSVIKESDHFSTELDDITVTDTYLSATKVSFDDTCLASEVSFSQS
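TRHR-expressing cells loaded with fluo-8 calcium dye were read kinetically (ex 480/em 530) during compound addition, then stimulated with an EC20 of TRH (10 nM final). Enhancement of the Gq-mediated intracellular calcium response was scored.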
TRHR agonist = qHTS for Small Molecule Agonists and Allosteric Enhancers of Human TRH Receptor: Primary Screen for Agonists; activation, % at 2 µM; Thyrotropin-releasing hormone receptor (Homo sapiens), P34981; TRHR cells, calcium flux fluo-8, FDSS agonist mode; 360,000 tested, 0.18% active; also: 0% is about no effect
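Read-out: compound-evoked intracellular calcium rise in TRHR cells, fluo-8 dye, kinetic FDSS fluorescence at 1 s/cycle following a 10-cycle baseline. Cells cultured overnight before dye loading (30 min–1.5 h, RT).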
D1 ag = Allosteric Agonists of the Human D1 Dopamine Receptor: qHTS; HEK293 T-REx D1 cells, calcium flux, agonist mode; activation, % at 2 µM; 360,000 tested, 1% active; also: 0% is about no effect
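Inducible HEK293 T-REx D1 cells, force-coupled to calcium signalling, were plated at 4000 cells/well with tetracycline and held overnight at 30 C. After no-wash calcium dye loading, compound-evoked calcium rise over 180 s flagged agonists.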
D1 PAM = Potentiators of Human D1 Dopamine Receptor: qHTS; D(1A) dopamine receptor (Homo sapiens), P21728; HEK293 TREx D1 cells, calcium flux, dopamine EC20 potentiation; AID 504651, 2011; potentiation, % at 10 µM; 360,000 tested, 0.036% active; in the data active = potentiation above about 30%; also: 0% is about no effect
D1 antag = Antagonist of Human D 1 Dopamine Receptor: qHTS. D(1A) dopamine receptor (Homo sapiens), P21728. HEK293 TREx D1 cells, calcium flux, dopamine EC80; hits give low values. activity change, negative = inhibition, % at 10 µM. 360,000 tested, 3.2% active. AID 504652, 2011; in the data active = activity change below about -30%; also: % is scaled to controls: 0 for no effect and ±100 for the full control effect
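Cells carrying a force-coupled, tetracycline-inducible human D1 receptor report calcium flux. Each well gets a 10 s baseline, compound with 180 s monitoring, then an EC80 dopamine stimulus with a second 180 s kinetic read.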
* = called active by the depositor; . = no result given; ! = repeats disagree. Rule as the data show it, unless noted: active = activation above about 30%; inactive = the rest.

SMILES | TRHR PAM | TRHR agonist | D1 ag | D1 PAM | D1 antag
CSc1ncc(C(=O)Nc2c(C)cccc2C)c(-c2ccccc2)n1 | 29.7 | -1.0 | 4.6 | -2.6 | -0.6
NC(=O)COc1ccc(=O)n(-c2ccccc2)n1 | -3.5 | 0.6 | 3.0 | . | -42.2*
Cc1c(C(=O)N2CCOCC2)sc2ncn(CC(=O)N3CCC(C)CC3)c(=O)c12 | -2.4 | 0.5 | 1.6 | 0.6 | 0.7
CCC(C)c1ccc(NC(=S)NC2CCN(Cc3ccccc3)CC2)cc1 (stereo unspecified) | 0.5 | 2.6 | 21.8 | -4.8 | -12.4
CCN(CC)S(=O)(=O)c1ccc2oc(SCc3ccc(F)cc3)nc2c1 | -1.3 | -1.7 | 28.8 | -8.1 | -35.7*
O=C(Cn1cc(C(F)(F)F)ccc1=O)N1CCc2ccccc2C1 | 7.4 | 0.3 | 3.6 | 5.4 | -0.9
COc1cccc(NC(=O)C2CC2)c1 | 5.9 | 0.0 | 6.8 | -6.2 | 11.7
Cc1ccc(NC(=O)Cn2c(=O)n(Cc3ccc4c(c3)OCO4)c(=O)c3ccc(C(=O)NC4CCCCC4)cc32)cc1 | -1.0 | 1.0 | 4.7 | -0.3 | 1.0
COC(=O)c1ccc(CSc2ccc3nnc(-c4cccc(F)c4)n3n2)o1 | -3.4 | 0.2 | -1.0 | -0.5 | -30.4*
Cc1c2ccccc2nc2c(F)c(NC(C)C)c(F)c(F)c12 | 6.1 | 39.6* | 63.8* | -0.9 | 3.3
Cc1ccc(C)c(NC(=O)CCCN2C(=O)COc3ccc(C)cc32)c1 | -3.6 | -1.8 | 0.5 | 3.2 | 15.3
Cc1sc2ncnc(N3CCC(C(=O)NNC(=O)COc4ccccc4F)CC3)c2c1C | -1.3 | -0.6 | 5.2 | 2.9 | -40.3*
CCn1nc(C)c(CNC(=O)c2ccc(OC3CCN(Cc4ccccn4)CC3)cc2)c1C | 2.5 | 0.6 | 5.5 | -5.7 | -34.0*
COCCn1c(SCC(=O)Nc2ccc(F)c(Cl)c2)nc2c(oc3ccccc32)c1=O | -0.4 | 0.6 | -0.2 | -4.8 | 5.2
COCCCNc1nc2c(S(=O)(=O)c3ccc(C)c(C)c3)nnn2c2ccc(Cl)cc12 | -14.5 | 0.3 | 2.5 | -7.0 | -66.0*
CC1=C(C)CC(C(=O)NCc2ccccn2)C(C(=O)O)C1 (stereo unspecified) | 2.8 | 0.9 | 3.4 | -4.5 | -91.4*
CCN(CC)S(=O)(=O)c1ccc2c(c1)N(CC(=O)N(C)Cc1ccccc1)C(=O)CO2 | -12.1 | -0.2 | 2.4 | -3.5 | 3.3
O=C(O)c1ccc(CSc2nnc(SCc3ccccc3)s2)cc1 | 3.5 | -0.1 | 1.6 | -4.9 | -47.2*
S=C(NCCc1ccccc1)N/N=C/c1ccccc1Cl | 15.5 | 0.1 | 4.5 | 5.0 | -32.8*
CCOc1ccccc1NS(=O)(=O)c1c(C(=O)OC)sc2cccc(F)c12 | -1.5 | 0.1 | 1.4 | -4.0 | 7.1
CN(C)c1ccc(/C=C/C(=O)c2ccc3c(c2)OCO3)cc1 | 23.5 | 121.4* | 455.1* | -0.9 | 4.5
Cc1ccccc1NC(=O)c1nnn(-c2ccc3c(c2)OCCO3)c1N | 3.5 | 0.1 | 14.2 | -6.2 | -47.5*
Cc1cc(NC(=O)c2c(-c3c(Cl)cccc3Cl)noc2C)n(C)n1 | 13.0 | 0.1 | 3.1 | -11.0 | -50.0*
O=C(Nc1ccc(Br)cc1)Nc1ccccc1Cl | -5.8 | 1.0 | 10.7 | -2.8 | -41.1*
Cc1cccc(C(=O)N2CCN(c3ccc([N+](=O)[O-])c(N4CCOCC4)c3)CC2)c1 | -15.7 | -1.8 | 2.3 | -10.9 | -45.2*
COc1ccc(S(=O)(=O)NCC(c2ccco2)S(=O)(=O)c2cccs2)cc1C (stereo unspecified) | -1.7 | 2.1 | 4.8 | 1.1 | .
CCN1CCC(N(Cc2cccc(OC)c2)C(=O)Nc2cccc(C(F)(F)F)c2)CC1 | 0.9 | 0.7 | 27.0 | -0.9 | -4.1
COc1ccc(OCC(=O)NNC(=O)Nc2cccc(Cl)c2)cc1 | 33.7* | 0.6 | 0.2 | 1.9 | 1.2
O=[N+]([O-])c1ccc(N2CCN(Cc3ccc([N+](=O)[O-])o3)CC2)cc1 | -10.7 | 1.3 | 8.3 | -10.4 | -33.0*
COc1ccc(CSCCNC(=S)Nc2ccccc2)cc1Cl | -3.1 | -0.1 | 17.9 | -7.6 | -33.2*
